Out of some 340,000 compounds screened, about 1,000 (0.29%) were called active.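 Rule for the calls: active = fluorescence-ratio B-score plate-corrected deviation score at least 3 library SD below zero, with starting fluorescence score within 5 deviations; inactive = the rest.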 Many of the other results were omitted from the sample, so actives are more common in it than they were.

Sequence of Anoctamin-1 (Mus musculus) (Q8BHY3 whole entry, looked up): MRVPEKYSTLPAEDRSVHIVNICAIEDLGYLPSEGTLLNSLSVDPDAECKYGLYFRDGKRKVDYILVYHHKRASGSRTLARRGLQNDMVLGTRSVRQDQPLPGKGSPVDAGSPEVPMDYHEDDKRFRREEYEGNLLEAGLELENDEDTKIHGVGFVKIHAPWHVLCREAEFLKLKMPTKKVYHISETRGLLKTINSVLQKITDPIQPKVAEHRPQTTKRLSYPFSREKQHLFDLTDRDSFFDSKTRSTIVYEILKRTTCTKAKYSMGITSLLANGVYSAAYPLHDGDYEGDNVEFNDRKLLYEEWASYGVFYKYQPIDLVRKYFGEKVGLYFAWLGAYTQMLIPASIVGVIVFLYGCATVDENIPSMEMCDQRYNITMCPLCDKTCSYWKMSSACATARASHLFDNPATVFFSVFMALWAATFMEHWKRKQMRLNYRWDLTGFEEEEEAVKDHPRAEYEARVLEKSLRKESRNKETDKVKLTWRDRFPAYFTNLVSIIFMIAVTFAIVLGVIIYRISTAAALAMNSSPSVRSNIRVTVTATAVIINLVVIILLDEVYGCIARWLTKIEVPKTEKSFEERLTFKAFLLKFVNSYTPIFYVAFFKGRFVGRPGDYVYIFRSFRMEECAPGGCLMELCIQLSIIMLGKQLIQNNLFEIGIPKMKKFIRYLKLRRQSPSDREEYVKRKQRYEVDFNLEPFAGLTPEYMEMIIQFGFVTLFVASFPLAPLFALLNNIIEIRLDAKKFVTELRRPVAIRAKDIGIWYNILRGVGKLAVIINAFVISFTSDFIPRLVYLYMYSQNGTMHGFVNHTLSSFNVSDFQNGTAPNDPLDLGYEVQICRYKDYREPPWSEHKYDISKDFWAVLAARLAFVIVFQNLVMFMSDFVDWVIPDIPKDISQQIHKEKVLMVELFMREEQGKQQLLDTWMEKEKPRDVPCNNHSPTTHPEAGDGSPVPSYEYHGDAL

The assay addresses Anoctamin-1 (Mus musculus) (UniProt Q8BHY3). In words: mouse ANO1 channel activation – cell-based, HTS, primary screen (AID 623877).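 For B-score: channel opened by trigger with iodide after compound preincubation; score built on the fluorescence ratio of max minus min over baseline; more negative score means more quench and so TMEM16A activation or potentiation.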 The settings on record: HEK293 TMEM16A/YFP-H148Q/I152L, iodide quench fluorescence, at 10 µM; hits give low values.
As to `C/C(=N\NC(=O)c1cccnc1)c1ccc(-n2ccnc2)cc1`, the B-score entry is “inactive”.
For `CCOC(=O)C1(Cc2ccc(O)cc2)NC(c2ccccc2F)C2C(=O)N(C)C(=O)C21` (centres undefined), the B-score result was “inactive”.
The result for `S=c1nc2ccccc2c2nc(-c3cccnc3)[nH]n12` reads “inactive”.
For the compound `CCOC(=O)CSc1nnc(CNC(=O)Cc2ccccc2)n1-c1ccccc1OC`, the B-score entry was “inactive”.
The result for `CC(C)N(Cc1nnc(-c2ccc(Cl)cc2)o1)C(=O)C1=COCCO1` reads “inactive”; that for `CCn1c(SCC(=O)Nc2ccccc2F)nc2c(c1=O)SC(C)C2` (centres undefined), “inactive”; that for `COc1ccc(-c2onc3ccc(C(C)=O)cc23)cc1`, -5.14 (active).
Next, `O=[N+]([O-])c1ccc(NS(=O)(=O)c2ccccc2)c(Cl)c1`: “inactive”; `O=C(O)C1CCN(C(=O)c2cc(F)cc3c2OCOC3)CC1`: “inactive”.
The result for `CCC(NC(=O)C1CCCC1)c1ccc(C)cc1` (centres undefined) reads “inactive”.
Turning to `CCN(CC)S(=O)(=O)c1ccc(NC(=O)c2cccnc2Cl)c(NC(=O)c2cccnc2Cl)c1`, the B-score is -8.41 (active).
The result for `CC(C)N(Cc1ccccc1)C(=O)COC(=O)c1cnccn1` reads “inactive”.
The result for `CCCCSc1[nH]c(=O)c(C(=O)OCC)cc1C#N` reads “inactive”.
The result for `C=CCOc1cccc(C2C(C(=O)c3ccc(C)o3)=C(O)C(=O)N2c2nnc(C)s2)c1` (centres undefined) reads “inactive”.
Consider `O=C(CCNC(=O)c1ccc([N+](=O)[O-])cc1)NC1CCCCC1`, for which the B-score entry is “inactive”.
Next, `Cc1cc(C)cc(NC(=O)CN2C(=O)c3ccccc3C2=O)c1`: “inactive”; `O=C(CC(O)(C(F)(F)F)C(F)(F)F)Nc1ccc(Cl)c(Cl)c1`: -12.9 (active); `COc1ccc(C(=O)N(C)Cc2ccc(OC)c(OC)c2OC)cc1S(=O)(=O)N1CCOCC1`: “inactive”.
The result for `COc1ccc(S(=O)(=O)NC(C)C(=O)Nc2cccc([N+](=O)[O-])c2)cc1` (centres undefined) reads “inactive”; that for `CCn1c(COc2c(C)cccc2C)nnc1SCc1nc2ccccc2c(=O)[nH]1`, -4.66 (active); that for `Cc1cc(S(=O)(=O)NCC(C)C)ccc1OCC(=O)NC1CC1`, “inactive”.
The result for `CC1C(=O)NC(=O)C1c1ccccc1` (centres undefined) reads “inactive”; that for `CC1=CC(=NNS(=O)(=O)c2ccc([N+](=O)[O-])cc2)CC(C)(C)C1`, “inactive”; that for `COCCNC(=O)CSc1nc2c(n1-c1ccccc1)CCCC2`, “inactive”.
Regarding `Oc1c(Cl)cc(Cl)c(Cl)c1Cc1c(O)c(Cl)cc(Cl)c1Cl`, the B-score is -5.49 (active).
Regarding `C#CCOCCOCCOCCNc1nc(N2CCN(C(=O)CCCCCCCCCCNC(=O)[C@H]([C@@H](C)CC)n3cc(CCCCN=C(N)N)nn3)CC2)nc(N2CCN(C(=O)CCCCCCCCCCNC(=O)[C@H](CO)n3cc(CCCSC)nn3)CC2)n1`, the B-score is -27.8 (active).
Next, `COc1ccc(Cn2c(=O)cc(C)[nH]c2=S)cc1`: “inactive”.
The result for `COc1ccc(OC)c(NC(=O)CSc2nc(N)c(-c3ccccc3)c(=O)[nH]2)c1` reads “inactive”; that for `O=C(CN1CCN(Cc2ccc(F)cc2Cl)C1=O)NCc1cccs1`, “inactive”; that for `COc1cccc(N2CCN(CC(=O)Nc3ccnn3C3CCCC3)CC2)c1`, -41.6 (active).
Next, `CN(CCC(=O)Nc1cc(S(=O)(=O)N(C)C)ccc1Cl)CC(=O)Nc1ccc(F)cc1`: “inactive”; `CCCCNCc1ccc(SC)cc1`: “inactive”; `CC(=O)Nc1ccc(C(=O)Nc2cc(S(=O)(=O)N3CCOCC3)ccc2N2CCOCC2)cc1`: “inactive”.
Turning to `O=c1oc2ccccc2c(=O)c2ccccc12`, the B-score result is “inactive”.
Next, `COc1ccc(NC(C(=O)Nc2cccc(C(C)=O)c2)c2ccccc2)cc1` (centres undefined): “inactive”; `O=C(NCc1ccco1)C1CCCN(S(=O)(=O)c2cnc[nH]2)C1` (centres undefined): -16.8 (active); `Cc1ccccc1OCCC(=O)OCC(=O)NCCc1ccc(S(N)(=O)=O)cc1`: “inactive”.
The result for `O=C(NCCCc1ccccc1)c1cc(COc2c(F)cccc2F)on1` reads “inactive”; that for `COc1cccc2c1OCC(CN1CCN(C3CCCCC3)C(CCO)C1)=C2` (centres undefined), “inactive”; that for `C#CCOCCOCCOCCNc1nc(N2CCN(C(=O)CCCCCCCCCCNC(=O)[C@H](CCCCN)n3cc(C)nn3)CC2)nc(N2CCN(C(=O)CCCCCCCCCCNC(=O)[C@H](CO)n3cc(CCCSC)nn3)CC2)n1`, -13.2 (active).
Next, `Cc1nc(SCC(=O)NC2CCCC2)[nH]c(=O)c1C`: “inactive”; `N#CCSc1nn(-c2ccc(F)cc2)c(=S)s1`: “inactive”.
In the case of `CCOC(=O)c1c(/N=C/C2C(=O)CC(C)(C)CC2=O)sc(C)c1C`, the B-score entry is “inactive”.
Next, `Nc1ccc2[nH]c(=S)sc2c1`: “inactive”.
Next, `Cc1ccc(-c2nn(-c3ccccc3)cc2C(=O)NC2CCC(O)CC2)cc1` (centres undefined): “inactive”.
The result for `O=C(CCl)N(Cc1cccc([N+](=O)[O-])c1)c1cccc(Cl)c1` reads “inactive”.
As to `CCN(CCCCOC(=O)c1ccc(OC)c(OC)c1)C(C)Cc1ccc(OC)cc1` (centres undefined), the B-score is -9 (active).
Next, `CC(C)N(Cc1ccccc1)C(=S)Nc1ccc(OC(F)F)cc1`: “inactive”; `O=P(c1cccs1)(c1cccs1)c1cccs1`: “inactive”; `Cc1ccc(S(=O)(=O)NC(C(=O)N2CCOCCOCCOCCOCC2)c2ccccc2)cc1` (centres undefined): “inactive”.
The result for `CN(C(=O)c1cccc(NC(=O)Cc2ccc(NC(=O)C3CCCN(C(=O)C4CCCC4)C3)cc2)c1)C1CCC1` (centres undefined) reads “inactive”.
Turning to `O=C(c1ccc2c(c1)N(Cc1ccc(F)cc1)C(=O)c1ccccc1S2(=O)=O)N1CCN(c2ccccn2)CC1`, the B-score was -4.74 (active).
On to `COc1ccc(-c2cc(C(=O)N3CCN(c4ccc(F)cc4)CC3)no2)cc1`, for which the B-score result is “inactive”.
The result for `COc1ccc(CCCc2nnc(SCc3nc4ccccc4c(=O)[nH]3)n2C)cc1` reads “inactive”; that for `COC(=O)/C=C\C(=O)Nc1cccc([N+](=O)[O-])c1`, -4.72 (active).
Next, `COc1cccc(C(=O)N2CCC(n3nccc3NC(=O)C3CCOC3)CC2)c1` (centres undefined): “inactive”; `Cc1ccc(OCCCC(=O)Nc2ccc3c(c2)OCCO3)cc1`: “inactive”.
The result for `O=C(c1ccc(Cl)c(S(=O)(=O)N2CCCCCC2)c1)N1CCN(c2ccc(O)cc2)CC1` reads -41.2 (active).
In the case of `COCC1CCCN(Cc2nc(-c3ccc4c(c3)OCO4)no2)C1` (centres undefined), the B-score result is “inactive”.
The result for `O=C(C[n+]1cc(Br)cc2ccccc21)c1ccc(F)cc1` reads “inactive”; that for `CC(Sc1nnnn1C1CCCCC1)C(=O)O` (centres undefined), “inactive”.
The result for `CC(=O)C[C@H](O)CC(=O)[C@@H]1OC(=O)[C@@H](C)C/C=C\Cc2ccccc21` reads “inactive”.
Next, `O=C(CN1CCN(S(=O)(=O)c2cccc(Cl)c2)CC1)N1CCCCC1`: “inactive”; `O=C(O)C1CCN1C1CCCCC1` (centres undefined): -6.61 (active).
In the case of `COc1cc(C(=O)Nc2oc(-c3ccccc3)c(-c3ccccc3)c2C#N)cc(OC)c1OC`, the B-score result was “inactive”.
As for `Cc1ccccc1-n1c(SCC(=O)NCc2cccs2)nnc1-c1ccncc1`, the B-score is -9.87 (active).
Next, `CN(c1ccc(OCC(=O)OCC(=O)Nc2cccc([N+](=O)[O-])c2)cc1)S(=O)(=O)c1ccc(F)cc1`: “inactive”; `OCC(O)C1OCOC(C(O)CO)C1O` (centres undefined): “inactive”.
In the case of `COc1ccc(OC)c(Nc2nc3ccccc3n3cnnc23)c1`, the B-score result was “inactive”.
The result for `COc1cc(C)c(C)cc1S(=O)(=O)N1CCCc2ccccc21` reads -10.8 (active); that for `CN(C)S(=O)(=O)c1ccc(N2CCCC2)c(C(=O)NCc2ccccc2)c1`, “inactive”; that for `Cc1cccc(NC(=S)Nc2ccc(Cl)c(Cl)c2)c1`, “inactive”.
The result for `O=C(c1ccc(Cl)c(S(=O)(=O)N2CCCCC2)c1)N1CCCCCC1` reads “inactive”; that for `O=C(c1ccc(OC2CCN(C/C=C/c3ccc(F)cc3)CC2)cc1)N1CCCCC1`, “inactive”; that for `O=C1C(=O)N(c2ccccc2)c2ccccc21`, “inactive”.
The result for `Nn1c(SCC(=O)NC(=O)NC2CCCC2)nnc1-c1ccccc1F` reads “inactive”; that for `O=C(CNc1ccccc1N1CCCC1=O)Nc1cc(Cl)ccc1-n1cncn1`, “inactive”; that for `CC(OC(=O)CCCc1c[nH]c2ccccc12)C(=O)Nc1ccc(S(N)(=O)=O)cc1` (centres undefined), “inactive”.
Take `Cc1cccc(Oc2c([N+](=O)[O-])c(=O)n(C)c3ccccc23)c1`: the B-score entry is “inactive”.
Next, `COc1ccc(NC(=O)C2C3C=CC(C3)C2C(=O)NCc2ccccn2)c(OC)c1` (centres undefined): “inactive”; `FC(F)(F)c1cccc(NC(=S)Nc2cccc(Cl)c2)c1`: -5.69 (active); `C=CCC1=C/C(=C\c2c(N)n3nc(CC(=O)N4CCOCC4)sc3nc2=O)C=C(OC)C1=O`: “inactive”.
Turning to `C=CCCN(Cc1ccccc1)S(=O)(=O)c1ccccc1Br`, the B-score entry was “inactive”.
The result for `CCN(CC)S(=O)(=O)c1ccc(NC(=O)c2cnc(C)cn2)cc1` reads “inactive”; that for `Cc1ccc(NC(=O)Cc2nc(COC(=O)C(C)NS(=O)(=O)c3ccc(C)cc3)cs2)cc1` (centres undefined), -5.62 (active).
As to `O=C1c2ccccc2S(=O)(=O)c2cc(N3CCN(c4ccccn4)CC3)ccc21`, the B-score was -5.73 (active).
Next, `CCn1cc(CNC(=O)c2cc([N+](=O)[O-])c(C)c([N+](=O)[O-])c2)cn1`: “inactive”; `Cc1cc(=O)n2nc(N3CCCC(C(=O)NCc4ccc(Cl)cc4)C3)sc2n1` (centres undefined): “inactive”; `O=C(COC(=O)c1ccncc1)Nc1ccc2c(c1)OCO2`: “inactive”.
With `C/C=C/C(=O)OCc1csc(CC(=O)Nc2ccccc2C)n1`, the B-score result is “inactive”.
The result for `Cc1ccc(NS(=O)(=O)c2ccc3c(c2)oc(=O)n3C)c(C)c1` reads “inactive”; that for `C=CCN(CC=C)CCOc1ccccc1[N+](=O)[O-]`, “inactive”; that for `CCOc1ccccc1-n1c(SCC(=O)NCc2ccco2)nnc1-c1ccncc1`, “inactive”.
The result for `COc1ccc(Cn2c(O)c(/C=C3/C=CC=N3)c(=O)[nH]c2=O)cc1` reads -5.62 (active); that for `N#CCC(=O)N/N=C/c1ccc(SCC(=O)Nc2ccccc2)o1`, “inactive”.
Next, `O=C(COC(=O)c1cc[n+]([O-])cc1)Nc1ccc(Cl)c(C(F)(F)F)c1`: “inactive”; `C=C(Cl)COC(=O)C1C2C=CC(C2)C1C(=O)O` (centres undefined): “inactive”.
On to `Cc1ccc(S(=O)(=O)Nc2nc(C)cc(-n3nc(C)cc3C)n2)cc1`, for which the B-score result is “inactive”.
On to `CN(CCN1CCOCC1)Cc1nc(-c2ccc3c(c2)OCO3)no1`, for which the B-score was -6.61 (active).

These data come from PubChem BioAssay AID623877 (Johns Hopkins Ion Channel Center, 2012).
